# Screening results as filed in PubChem BioAssay.
# Sampled rows, rich in hits. Any-hit rate of the full collection: about 6.1%.
# D3 ag = qHTS of D3 Dopamine Receptor Agonist: qHTS; D3R DiscoveRx beta-arrestin cells, luminescence, 90 min; hit rate 0.58% among 410,000; max activation, %; in the data active = max activation above about 30%
#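 Agonist-mode cell screen: cells plated at 1500/well and incubated overnight at 37 °C, then exposed to library compounds for 90 min at 37 °C. Detection reagent was added for 30–60 min at room temperature, and luminescence was read.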
# D1 potentiator = Potentiators of Human D1 Dopamine Receptor: qHTS. HEK293 TREx D1 cells, calcium flux, dopamine EC20 potentiation. potentiation, % at 10 µM. hit rate 0.036% among 360,000. AID 504651, 2011; in the data active = potentiation above about 30%
# Target sequence (P21728 whole entry, looked up): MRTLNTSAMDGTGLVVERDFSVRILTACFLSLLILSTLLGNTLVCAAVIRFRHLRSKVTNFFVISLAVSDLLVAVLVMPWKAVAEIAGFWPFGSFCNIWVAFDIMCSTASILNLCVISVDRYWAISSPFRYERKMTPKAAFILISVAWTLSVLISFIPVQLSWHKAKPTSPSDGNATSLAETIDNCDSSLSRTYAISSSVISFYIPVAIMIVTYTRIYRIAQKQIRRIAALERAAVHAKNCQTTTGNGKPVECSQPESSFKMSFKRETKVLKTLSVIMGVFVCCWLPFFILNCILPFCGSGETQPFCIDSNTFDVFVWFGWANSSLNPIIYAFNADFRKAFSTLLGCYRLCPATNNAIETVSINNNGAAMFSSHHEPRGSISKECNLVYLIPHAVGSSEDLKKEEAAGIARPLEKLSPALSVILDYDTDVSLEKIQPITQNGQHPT
# D1 antagonist = Antagonist of Human D 1 Dopamine Receptor: qHTS; hit rate 3.2% among 360,000; AID 504652, 2011; activity change, negative = inhibition, % at 10 µM; HEK293 TREx D1 cells, calcium flux, dopamine EC80; stronger effect = lower value; in the data active = activity change below about -30%
#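 Kinetic fluorescence of a calcium dye serves as the read-out. D1-expressing Hek293 Trex cells, induced overnight at 30 C, are exposed to compound for 180 s before an EC80 dopamine addition, then read 180 s further.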
# DRD3 antagonist = qHTS of D3 Dopamine Receptor Antagonist: qHTS. D(3) dopamine receptor (Homo sapiens), P35462. D3R cells, DiscoveRx beta-arrestin luminescence, antagonist mode; stronger effect = lower value. max response, negative = inhibition, %. hit rate 2.5% among 360,000; in the data active = max response below about -50%; inconclusive = no clear call, values can overlap the other calls
#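 Cells expressing the human receptor were seeded at 1500 cells/well, incubated overnight at 37 degrees C in 5% CO2, then exposed to library compounds with dopamine controls for 90 minutes at 37 degrees C before luminescent detection.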
# D1 ag = Allosteric Agonists of the Human D1 Dopamine Receptor: qHTS. D(1A) dopamine receptor (Homo sapiens), P21728. HEK293 T-REx D1 cells, calcium flux, agonist mode. activation, % at 2 µM. hit rate 1% among 360,000. AID 504660, 2011; in the data active = activation above about 30%
#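 Tetracycline-induced HEK293 TREx D1 cells, force-coupled to calcium signalling, were dye-loaded with a no-wash calcium kit. Compound was pin-added after a 10 s baseline. Fluorescence was read kinetically at 1 cycle/s for 180 s, with calcium rises flagged as agonism.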
# A number is an active result; . = inactive; ? = inconclusive; / = not tested or not shown; ! = not confirmed by another sample.
SMILES,D3 ag,D1 potentiator,D1 antagonist,DRD3 antagonist,D1 ag
CC(=O)NC(CC(=O)O)c1ccc([N+](=O)[O-])cc1 (centres undefined),.,.,.,.,.
O=C(COc1ncnc2ccccc12)Nc1ccc(Cl)c(S(=O)(=O)N2CCOCC2)c1,.,.,-38,.,.
CC(C)[N+](C)(C)CC(O)COc1cccc2ccccc12 (centres undefined),.,/,/,/,/
O=C(Nc1ccc(F)cc1)c1cccc(N2C(=O)C3C4CCC(C4)C3C2=O)c1 (centres undefined),.,.,.,.,.
CCN(CCCNC(=O)c1cc2c(=O)n(C)c3ccccc3c2s1)Cc1ccccc1,.,.,-35.7,/,.
CCOC(=O)c1cc2ccccc2n1C1CCN(CCc2ccccc2)CC1,.,/,/,.,/
O=C(Nc1nc2ccc(S(=O)(=O)N3CCCC3)cc2s1)c1ccc(F)cc1,.,.,.,/,.
CCCSCCCNC(=O)CN1C(=O)COc2ccc(S(=O)(=O)N3CCCCCC3)cc21,.,.,.,/,.
Cc1cc(C(=O)N2CCC2(C)C(=O)Nc2cccc3c2CCCC3)nn1C (centres undefined),.,/,/,.,/
COc1ccccc1CN1C[C@@H]2C[C@@H](c3ccc4nsnc4c3)N3CCC[C@@]23C1=O,.,.,-72,.,.
Cc1nc(Nc2ccccc2)sc1C(=O)c1ccc(F)cc1,.,.,.,.,.
C=CCn1c(SCc2c(F)c(F)c(F)c(F)c2F)nc(O)cc1=O,.,.,.,.,33.0
Cc1ccc(Nc2nc(N)nc(CSc3nc4ccccc4s3)n2)cc1,45.2!,.,.,.,.
CCOc1ccc(N(CC)S(=O)(=O)N2CCCC(C(=O)Nc3ccc(OC)c(Cl)c3)C2)cc1 (centres undefined),.,.,.,/,.
c1ccc(Sc2ncnc3c2oc2ccccc23)cc1,.,.,-35.1,.,.
CN(C)CCN(C(=O)C1CCN(S(=O)(=O)c2cccs2)CC1)c1nc2ccc(F)cc2s1,.,.,.,.,.
Cc1cc(C)nc(SCC(=O)Nc2ccc(S(=O)(=O)Nc3ncccn3)cc2)n1,34.4,.,.,.,.
O=C1CC(c2ccccc2)CC(O)=C1C=NCc1ccco1 (centres undefined),.,.,.,-56.6,.
Clc1ccc2oc(-c3cccnc3)nc2c1,.,.,-37,.,.
Oc1cccc(C(Nc2ccccn2)c2ccc3cccnc3c2O)c1Cl (centres undefined),.,.,.,/,.
OC1(Cc2cc(-c3ccccc3)no2)CCN(CCCc2ccccc2)CC1,.,.,.,-75,.
COc1ccccc1N1CCN(Cc2ccc(Br)o2)CC1,.,.,.,-81.0,.
CCOc1ccc(CCNC(=O)c2cc3c(=O)n(CC)c4ccccc4c3s2)cc1OCC,.,.,.,/,.
CC(NCC(O)c1ccc([N+](=O)[O-])cc1)C12CC3CC(CC(C3)C1)C2 (centres undefined),.,.,.,.,49.2
Cc1ccc2onc(CC(=O)N(C)c3ccccc3)c2c1,.,.,.,/,.
SMILES,D3 ag,D1 potentiator,D1 antagonist,DRD3 antagonist,D1 ag
CCCCCCCCCCCCCCCC[N+](C)(C)CCN(Cc1ccc(OC)cc1)c1ncccn1,.,.,.,-55.0,.
CCCN1C(=O)/C(=C\C=C2\N(CC)c3ccccc3C2(C)C)SC1=S,.,.,.,.,92
CN(Cc1cccs1)C(=O)Cn1cnc2ccccc2c1=O,.,.,.,.,.
C/C(=N\NC(=O)c1cccc(S(=O)(=O)N2CCOCC2)c1)c1ccc(C)cc1,.,.,.,.,.
O=C(NCc1cccs1)C1CCCN(c2nc3ccccc3o2)C1 (centres undefined),.,.,-45.9,.,.
COc1ccc(S(=O)(=O)N2CCCCC2)cc1NC(=O)CCNC(=O)c1ccccc1Cl,.,.,-70,.,.
CCCNC(=O)C1CCN(Cc2cc3ccccc3n2Cc2ccccc2)CC1,.,.,.,/,.
CCC(C(=O)NCc1ccccc1Cl)n1nc(C)c2sc3ccccc3c2c1=O (centres undefined),.,.,.,/,.
OCCCNc1ncnc2sc3c(c12)CCN(Cc1ccccc1)C3,.,.,.,.,.
C=C1CC[C@H](O)CC1=C/C=C1\CCC[C@]2(C)[C@@H]([C@H](C)CCCC(C)(C)O)CC[C@@H]12,.,/,/,/,/
CC1(C(=O)NS(=O)(=O)c2ccc(Cl)s2)CCN1C(=O)CCc1ccccc1 (centres undefined),.,/,/,.,/
COc1ccc(C)cc1NC(=O)CN1CCN(C/C=C/c2ccccc2)CC1,.,.,.,-70.0,38.0
CC(C)N1CCC1(C)C(=O)Nc1nccc2cccnc12 (centres undefined),.,/,/,.,/
O=C(CCCN1C(=O)S/C(=C\C=C\c2ccccc2)C1=O)Nc1ccc(C(=O)O)cc1,.,.,.,.,.
Nc1c(C(=O)NCCN2CCOCC2)c2nc3ccccc3nc2n1-c1cccc(F)c1,.,.,-48,.,.
CC(=O)Nc1sc(/C(C#N)=C\c2cccc(Cl)c2)nc1-c1ccc(C)cc1,.,.,-45,.,244
COc1ccc(NC(=O)Nc2sc(NS(=O)(=O)c3ccccc3)nc2C)cc1,.,.,-39,.,.
CC1CCN(CCOc2ccc(C(=O)c3ccccc3)cc2)CC1,.,.,.,.,.
CCN(CC)CCCNC(=O)CC1Sc2ccccc2NC1=O (centres undefined),.,.,.,-50.6,.
COC(=O)c1ccc(N2CCN(CCNC(=O)Nc3ccc(OC)cc3)CC2)cc1,.,.,.,.,.
Cc1nn(-c2nc3ccccc3s2)c(C)c1Oc1ccccc1O,.,.,-60.5,.,.
O=S1(=O)CC(N2CCN(CC3CC3)CC2)CN1Cc1ccccc1 (centres undefined),.,/,/,-61.4,/
CCOC(=O)C1CCN(CCC(=O)Nc2ccc(Br)c(C)c2)CC1,.,.,.,.,136.3!
CC(=O)NC(c1cc(F)c2cccnc2c1O)C(C)C (centres undefined),/,.,.,/,.
